Results: publication PMC4336329 (PLoS ONE, 2015)
About 14,000 (4.5%) of roughly 310,000 compounds showed an effect of 50% or more. The effect is printed as a negative number. The full list was thinned out, with strong results kept by preference.

Each molecule was assayed against human ether-à-go-go-related gene (hERG) potassium channel (human, UniProt Q12809) (assay: primary screen, population patch clamp on CHO cells stably expressing hERG; higher = less effect of the substance).
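Also: peak tail current of the secondary pulse compared with the same well before compound.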

Sequence of human ether-à-go-go-related gene (hERG) potassium channel (Q12809 whole entry, looked up): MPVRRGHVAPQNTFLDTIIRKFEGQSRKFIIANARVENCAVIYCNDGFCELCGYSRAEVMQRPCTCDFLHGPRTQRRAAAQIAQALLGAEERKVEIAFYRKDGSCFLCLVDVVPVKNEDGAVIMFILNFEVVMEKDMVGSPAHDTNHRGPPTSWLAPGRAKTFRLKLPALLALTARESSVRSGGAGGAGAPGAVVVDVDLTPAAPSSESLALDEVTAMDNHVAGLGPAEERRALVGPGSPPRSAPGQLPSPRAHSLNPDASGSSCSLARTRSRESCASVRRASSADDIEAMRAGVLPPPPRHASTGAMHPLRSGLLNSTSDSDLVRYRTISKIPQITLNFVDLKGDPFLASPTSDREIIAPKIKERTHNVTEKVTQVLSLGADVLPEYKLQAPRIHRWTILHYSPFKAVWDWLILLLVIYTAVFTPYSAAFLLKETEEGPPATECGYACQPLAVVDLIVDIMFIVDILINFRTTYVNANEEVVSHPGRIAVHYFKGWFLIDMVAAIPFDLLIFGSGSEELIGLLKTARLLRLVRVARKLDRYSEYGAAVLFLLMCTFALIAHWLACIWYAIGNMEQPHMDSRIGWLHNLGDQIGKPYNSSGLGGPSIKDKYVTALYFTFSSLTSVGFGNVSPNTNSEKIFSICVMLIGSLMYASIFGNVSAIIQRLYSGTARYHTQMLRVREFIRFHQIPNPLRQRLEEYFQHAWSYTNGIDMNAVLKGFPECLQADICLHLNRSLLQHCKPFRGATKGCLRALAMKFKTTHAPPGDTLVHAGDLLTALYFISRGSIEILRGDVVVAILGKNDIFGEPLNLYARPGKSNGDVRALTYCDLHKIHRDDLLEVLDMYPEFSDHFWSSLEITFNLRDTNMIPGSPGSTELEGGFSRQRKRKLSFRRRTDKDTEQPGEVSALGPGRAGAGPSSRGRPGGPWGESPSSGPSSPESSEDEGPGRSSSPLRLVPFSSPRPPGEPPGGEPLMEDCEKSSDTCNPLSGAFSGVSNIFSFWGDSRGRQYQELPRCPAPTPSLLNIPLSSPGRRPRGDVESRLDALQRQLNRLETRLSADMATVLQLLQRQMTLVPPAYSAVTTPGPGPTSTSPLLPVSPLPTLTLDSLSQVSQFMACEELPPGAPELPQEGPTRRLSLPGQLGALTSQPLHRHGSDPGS

Structure (SMILES) | hERG current change (%, negative = inhibition) at 10uM [%]
CN(C(=O)c1ccc(NC(=O)Cc2ccc(NC(=O)C3CCCN(C(=O)C4CC4)C3)cc2)cc1)C1CC1 (stereo not shown) | -4.41
CCN1CCN(c2ccc(NC(=O)C(C)C)cc2Cl)CC1 | -20
Cc1cc(=O)n(C)c(=O)n1CCCCCCOc1ccc([N+](=O)[O-])cc1 | -63.9
Cc1ccc(-n2cc(CN3CCNC(=O)CC3)c(-c3ccc(F)cc3)n2)cc1 | -35.4
CC(=O)N[C@@H](C)C(=O)N1CCC(n2nccc2NC(=O)CCCc2ccccc2)CC1 | -2.4
COc1c(C)cccc1C(=O)Nc1cc(Cl)ccc1N1CCOCC1 | 7.1
CN(C)CC/C=C1\c2cc(F)ccc2CSc2ccccc21.O=C(O)/C=C\C(=O)O | -35.4
COc1cc(CN2CCCC(CO)(Cc3ccccc3F)C2)ccc1O (stereo not shown) | -22.5
CCCn1ncc([C@@H]2C[C@H]3CN(Cc4cccc(Cl)c4)C(=O)[C@]34CCCN24)c1C | -43.6
CCCN1Cc2cccc(C(=O)Nc3ccc(CC)cc3)c2C1=O | 8.1
Cc1ccc(C)c(OCc2cc(C(=O)N3CCN(c4cnccn4)CC3)no2)c1 | -81.7
O=C(c1ccc(CS(=O)(=O)c2ccc(Br)cc2)o1)N1CCN(c2ccccn2)CC1 | -36
O=C(NCc1cccs1)C1CCC(CNS(=O)(=O)c2ccccc2)CC1 (stereo not shown) | -2.7
Cc1cccc(NC(=O)CN(C)CC(=O)NC(c2ccccc2)c2ccccc2)c1C | -30.5
O=C(CCN1CCN(c2ccccn2)CC1)Nc1ccc(F)cc1 | -42.5
COC(=O)NNC(=O)c1ccccc1C | -11.7
COc1ccc(OC)c(S(=O)(=O)N2CCC(C(=O)N3CCN(c4ccc(F)cc4)CC3)CC2)c1 | -78
COc1ccc(NC(=O)c2ccc(NC(=O)COC(=O)CC(NC(=O)c3ccccc3Cl)c3ccccc3)cc2)cc1 (stereo not shown) | -2.55
COc1ccc(S(=O)(=O)N2CCCN(CC(=O)Nc3ccccc3F)CC2)cc1 | -55.7
Cc1ccc(CNC(=O)/C=C/c2ccc(Br)o2)cc1 | -26.2
CC(=O)N1N=C(C)CC1c1ccc(OCc2ccccc2)cc1 (stereo not shown) | -15.5
COc1ccccc1CCNC(=O)C(=O)NCC1OCCN1S(=O)(=O)c1ccc([N+](=O)[O-])cc1 (stereo not shown) | -46.7

Structure (SMILES) | hERG current change (%, negative = inhibition) at 10uM [%]
COC(=O)c1ccc(Oc2nc(NC(C)(C)C)nc(N3CCOCC3)n2)cc1 | -16.1
COc1ccc(C(=O)N/N=C(/C)c2cccc(NC(=O)c3ccncc3)c2)cc1OC | 8.48
C[C@H]1CCC(=O)N([C@H](CSc2ccccc2)Cc2ccccc2)CC1 | -37
O=C(c1ccc(Cn2cc(Cl)c([N+](=O)[O-])n2)cc1)N1CCN(Cc2ccccc2)CC1 | -12.5
COc1ccc(/C=N/NC(=O)Cn2cnc3ccccc3c2=O)cc1OC | -6.77
COC(=O)C(NS(=O)(=O)c1ccc(NC(C)=O)cc1)C(C)C (stereo not shown) | -0.58
O=C(Cn1ncc2c([nH]c3ccccc32)c1=O)N1CCN(c2ccccc2F)CC1 | 1.65
CCOC(=O)c1ccc(NC(=O)COc2ccc(CNC3CCCCC3)cc2OC)cc1 | -26
CC(=O)N1CCN(c2ccccc2NC(=O)Cc2ccc(Cl)cc2)CC1 | -64.8
O=C(CCNC(=O)C1CCN(S(=O)(=O)c2ccc(F)cc2)CC1)Nc1nccs1 | 15.5
COc1ccc(C(=O)N(Cc2nc(-c3ccc(C)cc3)no2)C(C)C)cc1OC | -31.4
Cc1csc(Nc2ccc(Cl)cc2)[n+]1-c1ccc(Cl)cc1.[Br-] | 14.9
Cc1nnc(SCc2ccccc2)nc1/C=C/NOCc1ccc(Cl)cc1Cl | 13.9
Cc1ccc2c(C)c(C(=O)N(Cc3cccs3)C3CCS(=O)(=O)C3)oc2c1 (stereo not shown) | -20.8
COc1ccc(CCNC(=S)N(C)C)cc1OC | 32.8
CCn1c(SCC(=O)c2ccccc2)nnc1-c1cccs1 | -14.8
CC(=O)Nc1ccc(Nc2nnc(-c3ccc(C)c(S(=O)(=O)NCC4CCCO4)c3)c3ccccc23)cc1 (stereo not shown) | -5.1
O=C(COC(=O)c1ccc(O)cc1)NCC1COc2ccccc2O1 (stereo not shown) | -3.35
Cn1c(-c2ccc(F)cc2)cnc1NCc1cccc(F)c1 | -46
CN(CC1COc2ccccc2O1)C(=O)c1ccc(Cl)c(S(=O)(=O)N2CCCCCC2)c1 (stereo not shown) | -25.8
Cc1cc(C)nc(/N=C(\N)Nc2ccc(OCc3ccccc3)cc2)n1 | -78.2
CCC(=O)Nc1sc2c(c1C(=O)OC)CCN(Cc1ccccc1)C2.Cl | -62.9

Structure (SMILES) | hERG current change (%, negative = inhibition) at 10uM [%]
CCc1cc2c(=O)c(-c3nc(C)cs3)c(CCCC(=O)O)oc2cc1O | 29.7
COc1ccc(Cl)cc1NC(=O)COc1cccc(-n2cnnn2)c1 | 10.3
CN1CCN(CC(O)COC(c2ccccc2)c2ccccc2)CC1 (stereo not shown) | 11.2
COc1ccc(C(=O)N2CCN(c3c(C)cccc3C)CC2)cc1OC | -68.8
CCCN1CCCc2ccccc21.Cl | 7.61
COc1ccc2[nH]cc(CCNC(=O)c3ccco3)c2c1 | 12.3
Cl.c1ccc(CN2CCN(c3nc(NCc4ccco4)c4ccccc4n3)CC2)cc1 | -68.3
COc1ccccc1NS(=O)(=O)c1cccc(C(=O)NC2CCN(Cc3ccccc3)CC2)c1 | -56
O=C(Nc1cccc2ncccc12)c1ccccc1Cl | 18.6
COc1ccc(-c2oc3ncnc(NCCCN(C)C)c3c2-c2ccc(OC)cc2)cc1 | -60.2
CCOc1ccc(Nc2nc3c(C)cccc3cc2C#N)cc1 | 4.76
O=C(CNC(=S)N(CCCN1CCOCC1)Cc1cccs1)N1CCCC1 | 3.09
O=C(CSc1nnc2n(C3CCCCC3)c(=O)c3ccccc3n12)OC1CCCCC1 | -4.92
Br.COc1ccc(C(=O)CN2CCCCC2)cc1 | 7.07
O=C(C1CCN(Cc2ccc(F)cc2)CC1)N1CCN(C/C=C/c2ccccc2)CC1.O=C(O)C(=O)O | -63.6
Cc1cc(C(C)(C)C)ccc1OCC(=O)N/N=C\c1c(C)n(C)n(-c2ccccc2)c1=O | -66.3
Cc1c2ccccc2nc2ccccc12 | -1.84
COc1ccc(/C=N\NC(=O)c2ccccc2Br)cc1COc1c(F)c(F)cc(F)c1F | -0.654
CCN(CC(=O)NC(=O)NCc1ccccc1)Cc1ccccc1 | -20.6
CCN1CCN(CCOc2ccc(Br)cc2C)CC1.O=C(O)C(=O)O | -46.6
COc1ccc(NC(=O)CSc2c(C)n[nH]c2C)cc1 | -7.52
CC(/C=N/NC(=O)c1c(Br)cnn1C)=C\c1ccccc1 | -13

Structure (SMILES) | hERG current change (%, negative = inhibition) at 10uM [%]
COc1cccc(CN2CCCC(C(=O)c3ccc4c(c3)OCO4)C2)c1O (stereo not shown) | -65.5
Cc1ccc2cc(CNCCc3ccccc3C)c(=O)[nH]c2c1 | -69.7
COc1ccc([N+](=O)[O-])cc1NC(=O)CSCc1ccccc1C | -7.85
COCCCN(C(=O)CSCC(=O)Nc1cccc(C)c1)c1c(N)n(Cc2ccccc2)c(=O)[nH]c1=O | 11.3
COC(=O)c1ccccc1NC(=O)CC(NCc1ccccc1)C(=O)O (stereo not shown) | -20.7
CCCCn1c(NC(=O)c2ccco2)c(C(=O)OCC)c2nc3ccccc3nc21 | -42.1
CNS(=O)(=O)c1cccc(C(=O)NCC2(N3CCOCC3)CCCCC2)c1 | 9.92
Cc1ccc2c(c1)c1c(n2CC(O)CNC(CO)(CO)CO)CCCC1 (stereo not shown) | 0.531
CCOc1ccc2ccccc2c1/C=N/NC(=O)c1c(C)cc(C)[nH]c1=O | 0.637
Cc1ccc(C)c(NC(=O)C(c2ccccc2)N2CCOCC2)c1 (stereo not shown) | -10.6
Cc1ccccc1C(=O)N1CCC(C(=O)Nc2ccccn2)CC1 | 11.9
O=C1CC2(CCN(C(=O)c3cccc(Br)c3)CC2)Oc2ccccc21 | -85.5
COc1cccc(-c2nc(N3CCN(c4ccccc4)CC3)c3ccccc3n2)c1O | 0.912
COc1ccc(CCNCc2ccc(OCc3ccccc3)cc2)cc1 | -41.6
CN(C)c1cccc(NC(=O)c2ccco2)c1 | -73.3
O=C(COC(=O)c1cccc(F)c1)NC(=O)NC1CCCC1 | 5.55
Fc1cnc(N2CCOCC2)nc1N1CCc2ccccc21 | -19.5
C=CCc1c(C)nc(-c2ccccc2)nc1N/N=C(\C)c1ccc(N)cc1 | -0.357
Cc1cc(S(=O)(=O)N2CCCC2)ccc1OCC(=O)NCc1ccccn1 | 4.98
O=C(Nc1ccc(Cc2ccncc2)cc1)c1cc([N+](=O)[O-])ccc1N1CCOCC1 | -39
N#Cc1ccc(Cn2ccnc2C(=O)Nc2ccccc2)cc1 | -87
O=C1NC2(CCCCCC2)Cc2ccccc21 | -21.2
